KB-3-1 tox – KB-3-1 parental cell cytotoxicity. 1.4% of 400,000 active. Potency, µM (highest dose often 46.1 µM), actives largely listed as cytotoxic. AID 1347075. KB-3-1 viability, CellTiter-Glo ATP luminescence, 72 h; also: % is scaled to controls: 0 for no effect and ±100 for the full control effect; nearly all actives have a fitted effect of over 60% in size
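Parental KB-3-1 viability, qHTS format: 72 h compound exposure, 37 °C; CellTiter-Glo; media-only wells and DMSO plates as controls; concentration-effect fits on corrected data.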
HT1080 IDH1KD tx – toxicity to HT-1080 IDH1 knockdown cells (counter line); HT-1080 IDH1 knockdown viability, ATP luminescence, 48 h; Potency, µM (titrated, usually from 46.1 µM), inactives show top-dose activity, negative = toxicity, usual class: cytotoxic; 2% of 360,000 active; AID 686971;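 also: 0% = DMSO wells and -100% = cell-free medium wells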
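CellTiter-Glo luminescence after 48 h compound exposure at 37 degrees C of IDH1-knockdown HT-1080 cells in 5% FBS RPMI. %Activity scaled between DMSO wells and cell-free media wells, with curves fitted and assigned curve classes.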
KB-V1 cytotox – kills drug-selected multidrug resistant KB-V1 cells; KB-V1 MDR cells viability, CellTiter-Glo, 72 h; 3.4% of 400,000 active; Potency, µM (series often up to 46.1 µM), usual class: cytotoxic; AID 1347076; also: % is scaled to controls: 0 for no effect and ±100 for the full control effect; nearly all actives have a fitted effect of over 60% in size
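Readout: CellTiter-Glo luminescence, 10 min after addition. Cells: KB-V1 MDR subline, 72 h at 37 degrees C with compound. Analysis: corrected, normalized data fitted to concentration-effect curves.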
MCF10A rerep – induces DNA re-replication in MCF 10a normal breast cells | MCF 10A DNA re-replication, Hoechst nuclear intensity, 48 h | Potency, µM (doses to about 46.1 µM), for the others: top-dose activity, positive = re-replication, hits mostly activators | 2.9% of 350,000 active | AID 624296; also: % of control where 0% means no effect; nearly all actives have a fitted effect of over 50% in size
HT1080-NT tox – kills 2HG-producing HT-1080-NT fibrosarcoma cells; HT-1080-NT fibrosarcoma viability, CellTiter-Glo ATP luminescence, 48 h; Potency, µM (highest dose often 46.1 µM), for inactives: at the highest dose activity, negative = less viability, actives largely listed as cytotoxic; 1.6% of 360,000 active;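 also: NT is the 2HG producing partner of a matched IDH1 knockdown line; 0% = DMSO-treated cells and -100% = media-only wells without cells; nearly all actives have a fitted effect of over 55% in size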
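HT-1080-NT fibrosarcoma cells (2HG-overproducing), 750 cells/well in RPMI with 5% FBS, dosed after 2 h and incubated 48 h at 37C. CellTiter-Glo luminescence normalized to DMSO and no-cell wells; concentration-response curves fitted and classed.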
SW480 rerep – DNA re-replication induction in SW480 cells | SW480 DNA re-replication, Hoechst DNA content imaging, 48 h | Potency, µM (highest dose often 46.1 µM), for the others: top-dose re-replication activation, hits mostly activators | 1.8% of 340,000 active; also: % of control where 0% means no effect; nearly all actives have a fitted effect of over 55% in size
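DNA re-replication was detected as more nuclei of elevated Hoechst intensity after 48 hr exposure to compound (23 nL pinned per well of 250 cells).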
* marks the source's active call; other numbers are inactive results; i = inactive; ? = inconclusive; nt = no result given; [ ] = remark or other dose. Rows were chosen to be rich in hits. Some 7.9% of all compounds tested hit in one or more screens of this group. Calls follow the shape of the dose curve; as a rule, active = well fitted curve in the direction sought with a large enough effect; inconclusive = small, poorly fitted or top-dose-only effect, or another doubt; inactive = no such curve, though single readings can be large; an effect the other way counts as inactive or inconclusive. Potency is read from the fitted curve at half-maximal effect.

SMILES | KB-3-1 tox | HT1080 IDH1KD tx | KB-V1 cytotox | MCF10A rerep | HT1080-NT tox | SW480 rerep
CNc1ncnc(Sc2nc(N)nc3nc[nH]c23)c1[N+](=O)[O-] | ? | 1.3µM* | 1µM* | ? | 2.9µM* | 2.9µM*
COc1ccc(NC(=O)C(F)(OC)C(F)(F)F)c(OC)c1 (stereo not given) | i | 0% | i | 16% | 6% | 17%
CC(=O)Oc1ccccc1C(=O)C=Cc1cccc([N+](=O)[O-])c1 | 15µM* | 16µM* | 5.8µM* | 5.8µM* | ? | ?
COc1cc(CC(=O)OCC(=O)Nc2ncc(Cl)cc2Cl)cc(OC)c1OC | i | 0% | i | 1% | 2% | 1%
CC(C)OCCCn1c(=S)[nH]c2ccc(N3CCOCC3)cc2c1=O | ? | 2% | 6.5µM* | 11% | -1% | 3%
CCCC(c1nnnn1Cc1ccco1)N1CCN(c2ccccc2)CC1 (stereo not given) | i | 7% | i | -6% | 10% | -3%
COc1cccc(C(=O)N/N=C(/CCC(=O)O)c2ccccc2)c1 | i | 17% | i | -9% | 14% | -2%
Clc1ncnc2c1oc1ccccc12 | ? | -13% | i | 7% | -20% | 30%
CCCCC(=O)N1CCCC(C(=O)OCC)C1 (stereo not given) | ? | -11% | i | 0% | -4% | -1%
Cc1ccc(-c2ccc(CN3C(CC(C)C)C(=O)N(Cc4cn(CCC5OCCO5)nn4)CCS3(=O)=O)cc2)cc1 (stereo not given) | ? | 18µM* | i | nt | 18µM* | nt
COc1ccc(C2=CC(c3ccc(OC)c(OC)c3)n3nnnc3N2)c(OC)c1 (stereo not given) | i | -3% | i | 18% | 1% | ?
Cc1cc(C(=O)CSc2nnc(N)s2)c(C)n1Cc1cccs1 | ? | 2% | 23µM* | 16% | -3% | -70%
CC1=C(C(=O)Nc2ccc(Cl)cc2)C(c2ccncc2)C(C#N)=C(SCC(N)=O)N1 (stereo not given) | i | -1% | i | -7% | -8% | -10%
CC1(C)C(C=C(Cl)Cl)C1C(=O)N(Cc1ccccc1Cl)C1CCS(=O)(=O)C1 (stereo not given) | i | -3% | 15µM* | 9% | -1% | 0%
Cc1nnc2c(N3CCN(c4ccccc4F)CC3)nc3ccccc3n12 | i | nt | i | nt | nt | nt
Cc1ccc(/C=C/c2onc(C)c2S(=O)(=O)N2CCC(C(=O)Nc3ccc(Br)c(C)c3)CC2)cc1 | i | nt | i | nt | nt | nt
CCn1c(SCC(=O)NC2CCCCC2)nc2c(c1=O)SC(C)C2 (stereo not given) | i | 4% | 2.3µM* | 0% | -5% | -2%
COc1cc(/C=N/NC(=O)c2ccc3ccccc3c2)ccc1Oc1ccc([N+](=O)[O-])cn1 | ? | -2% | ? | -5% | -18% | -5%
COCCNc1nc(NCc2ccc(C)cc2C)c2sccc2n1 | i | -29% | i | nt | -11% | nt
O=C(O)c1ccc(NC2=C/C(=N/S(=O)(=O)c3ccccc3)c3ccccc3C2=O)cc1 | 18µM* | 5.8µM* | ? | ? | 4.1µM* | 3.3µM*
O=C(Cc1ccc(Br)cc1)NCc1ccccc1 | 5.8µM* | 2.9µM* | 4.6µM* | 5.8µM* | 8.2µM* | 5.8µM*
COc1ccc(-c2oc3ccc(N4CCOCC4)cc3c2C#Cc2ccc(N)cc2)cc1 | ? | 23µM* | ? | 5.8µM* | 16µM* | ?
NC(=O)c1sc2nc3c(c(-c4cccnc4)c2c1N)CCC3 | i | -1% | i | 0% | 2% | 2%
Cc1ccc(C#N)c(SCC(=O)Nc2nccs2)n1 | i | 0% | i | ? | 0% | 16µM*
NC(=O)c1cc(Br)cc2c3c([nH]c12)CCCC3 | 8.2µM* | ? | 16µM* | ? | ? | ?
SMILES | KB-3-1 tox | HT1080 IDH1KD tx | KB-V1 cytotox | MCF10A rerep | HT1080-NT tox | SW480 rerep
O=C(CSc1cccc[n+]1[O-])c1cc2ccccc2o1 | 18µM* | 16µM* | 21µM* | 19% | 7.3µM* | 13µM*
COc1ccc(CN2CCNC(=O)C2CC(=O)NCc2ccc(C)s2)c(OC)c1 (stereo not given) | i | 0% | i | -8% | 7% | 4%
COc1ccc(S(=O)(=O)Nc2ccc3cn[nH]c3c2)cc1C | i | -29% | ? | 2% | -28% | -1%
O=C(c1ccc(-n2cccc2)cc1)N1CCCCC1 | i | 6% | ? | 1% | 5% | 2%
C=CCN1C(=O)N(/C=C/C)c2cccc3cccc1c23 | i | 0% | ? | 21µM* | 6% | 5%
CC1=NN(C(=O)c2ccoc2C)C(O)(C(F)(F)F)C1 (stereo not given) | i | 3% | i | ? | 14% | -56%
CCOc1ccccc1N1CCN(Cc2ccc(OC)c(OC)c2OC)CC1 | i | -28% | 18µM* | -5% | -3% | 1%
COc1ccc(CNC(=O)c2cn(Cc3ccc(S(=O)(=O)N(C)C)cc3)c(=O)s2)cc1 | ? | ? | 23µM* | nt | -7% | nt
Cc1ccc(NS(=O)(=O)c2cc(NC(=O)c3cc4c(s3)CCCC4)ccc2C)c(C)c1 | i | -5% | 3.7µM* | 11% | -1% | -5%
CCSc1nccc(-c2nn(-c3ccc(C)cc3)ccc2=O)n1 | 2.1µM* | 9.2µM* | 2.6µM* | 5.2µM* | 10µM* | 7.3µM*
COc1ccc(OC)c(-c2csc(NC(=O)COC(=O)C3(C)CC3(Cl)Cl)n2)c1 (stereo not given) | i | -2% | i | 16% | -1% | 4%
CN(c1ccccc1)S(=O)(=O)c1cccc(C(=O)Nc2nccs2)c1 | i | -15% | ? | 21% | 2% | -10%
CCOc1cc(CNc2ccc(N3CCOCC3)cc2)cc(Br)c1OCC | ? | ? | ? | ? | -18% | ?
COc1c(F)cc2[nH]c3c(c2c1F)CCNC3=O | i | nt | ? | -2% | nt | -20%[9.22 µM]
CCC(C)(C)NC(=O)c1cc(C(=O)OC)cc([N+](=O)[O-])c1 | i | -7% | i | -1% | -7% | 2%
COc1ccccc1/C=C/c1onc(C)c1S(=O)(=O)N1CCC(C(=O)NC2CCCCCC2)CC1 | i | 17% | i | 9% | 4% | -6%
COc1ccc(C#Cc2c(-c3ccsc3)oc3ccc(N4CCOCC4)cc23)cc1 | i | 5% | i | 16µM* | -1% | 5%

Assay outcomes from PubChem.
